42 molecules from the antibiotic and cytotoxicity screens of Wong et al. (2023) can be followed below.

The whole screen tested about 39,000 compounds, of which about 1,500 (3.8%) were called active. Many of the other results were omitted from the sample, so actives are more common in it than they were.

The assay has as its system HSkMC (human skeletal muscle cells). Description: cytotoxicity call (relative viability < 0.9). The note with it: 10 µM.
Take `COc1ccc(CN(C)C[C@@H]2OCCCC[C@@H](C)Oc3ccc(NC(=O)c4ccccc4)cc3C(=O)N([C@H](C)CO)C[C@@H]2C)cc1`: the cytotoxicity call was “inactive”.

In the case of `CO[C@@H]1CN(C)C(=O)c2ccc(NC(=O)CC(F)(F)F)cc2OC[C@H](C)N(C(=O)C2CCOCC2)C[C@H]1C`, the cytotoxicity call was “inactive”.

On to `COc1ccc(S(=O)(=O)Nc2ccc3c(c2)C(=O)N([C@@H](C)CO)C[C@H](C)[C@H](CN(C)Cc2ccc(Cl)c(Cl)c2)OCCCC[C@@H](C)O3)cc1`, for which the cytotoxicity call was “active”. The entry for `C[C@@H]1CN([C@@H](C)CO)C(=O)Cc2cc(NC(=O)Nc3ccc(C(F)(F)F)cc3)ccc2O[C@@H]1CN(C)Cc1ccncc1` is “inactive”; for `Cc1ccc(S(=O)(=O)Nc2ccc3c(c2)C(=O)N([C@@H](C)CO)C[C@@H](C)[C@@H](CN(C)C(=O)NC2CCCCC2)OCCCC[C@H](C)O3)cc1` it is “inactive”. Regarding `C[C@H]1CN([C@@H](C)CO)C(=O)Cc2cc(NS(=O)(=O)c3ccc(Cl)cc3)ccc2O[C@H]1CN(C)Cc1ccc(C(F)(F)F)cc1`, the cytotoxicity call is “active”. For `C[C@@H]1CCCCO[C@H](CN(C)Cc2ccccc2)[C@H](C)CN([C@H](C)CO)C(=O)c2cc(NC(=O)CCC(F)(F)F)ccc2O1` the value was “inactive”; for `c1ccc(Nc2ncnc3cc(-c4ccccc4)sc23)cc1`, “inactive”; for `C[C@@H]1CCCCO[C@@H](CN(C)Cc2ccc(C(F)(F)F)cc2)[C@H](C)CN([C@@H](C)CO)C(=O)c2cc(N(C)C)ccc2O1`, “inactive”. For `C[C@@H]1CN([C@H](C)CO)C(=O)c2cccc(NC(=O)Nc3ccc(C(F)(F)F)cc3)c2O[C@@H]1CN(C)C(=O)Nc1ccc2c(c1)OCO2` the value was “inactive”; for `COc1ccc(NC(=O)N(C)C[C@H]2Oc3c(NC(=O)Nc4ccc(C(F)(F)F)cc4)cccc3C(=O)N([C@@H](C)CO)C[C@H]2C)cc1`, “inactive”. Turning to `C[C@@H]1CN([C@H](C)CO)C(=O)Cc2cc(NS(=O)(=O)c3cn(C)cn3)ccc2O[C@H]1CN(C)C(=O)Nc1ccc(F)cc1`, the cytotoxicity call is “inactive”. The entry for `C[C@@H](O)C#Cc1ccc2c(c1)O[C@H](CN(C)C(=O)Cc1ccccn1)[C@@H](C)CN([C@@H](C)CO)S2(=O)=O` is “inactive”.

On to `CC(C)NC(=O)N(C)C[C@@H]1OCCCC[C@@H](C)Oc2ccc(NC(=O)CCCCCC(=O)Nc3ccccc3N)cc2C(=O)N([C@H](C)CO)C[C@H]1C`, for which the cytotoxicity call is “inactive”. The entry for `C[C@H](CO)N1C[C@H](C)[C@H](CN(C)Cc2ccc3c(c2)OCO3)Oc2ccc(NC(=O)Nc3ccc(C(F)(F)F)cc3)cc2C1=O` is “active”. The entry for `C[C@@H]1CN([C@@H](C)CO)C(=O)c2cccc(NC(=O)Nc3ccc(C(F)(F)F)cc3)c2O[C@H]1CN(C)Cc1ccc(Cl)c(Cl)c1` is “active”. As for `O=C(O)c1ccc(O)c(O)c1`, the cytotoxicity call is “inactive”. The entry for `Cc1noc(C)c1S(=O)(=O)Nc1ccc2c(c1)C(=O)N([C@@H](C)CO)C[C@H](C)[C@@H](CN(C)C(=O)Nc1ccccc1)OCCCC[C@@H](C)O2` is “inactive”. With `C=CCC[C@H](Cc1ccc(F)cc1)C(=O)OC[C@@H](Cc1c[nH]c2ccccc12)NC(=O)[C@@H](CC=C)CC(=O)N[C@@H](CO)Cc1ccccc1`, the cytotoxicity call was “inactive”. The entry for `Cc1c2oc3c(C)ccc(C(=O)OC(C)C4NC(=O)C(C(C)C)N(C)C(=O)CN(C)C(=O)C5CCCN5C(=O)C(C(C)C)NC4=O)c3nc-2c(C(=O)OC(C)C2NC(=O)C(C(C)C)N(C)C(=O)CN(C)C(=O)C3CCCN3C(=O)C(C(C)C)NC2=O)c(N)c1=O` (configuration not stated) is “inactive”. The entry for `Nc1cccn2ncnc12` is “inactive”; for `C[C@@H]1CCCCO[C@H](CN(C)C(=O)Nc2ccc(C(F)(F)F)cc2)[C@H](C)CN([C@H](C)CO)C(=O)c2cc(N(C)C)ccc2O1` it is “inactive”. For `C[C@@H]1CN([C@H](C)CO)C(=O)c2cc(NC(=O)Cc3cn(C)c4ccccc34)ccc2O[C@@H]1CN(C)Cc1ccc(Oc2ccccc2)cc1`, the cytotoxicity call was “inactive”. The entry for `Cc1ccc(S(=O)(=O)Nc2ccc3c(c2)CC(=O)N([C@@H](C)CO)C[C@@H](C)[C@H](CN(C)Cc2ccc(Oc4ccccc4)cc2)O3)cc1` is “inactive”; for `O=C(NCCCN1CCOCC1)[C@H]1[C@H](CO)[C@H]2Cn3c(cccc3=O)[C@@H]1N2C(=O)C1CCCCC1` it is “inactive”. For `N[C@@H]1CONC1=O` the value was “inactive”; for `O=C1N(Cc2ccccc2)Cc2ccccc2C[C@@]12N=C(c1ccc(OCCCO)cc1)O[C@H]2c1ccccc1`, “active”.

As for `C[C@@H]1CN([C@H](C)CO)C(=O)c2c(c3ccccc3n2C)-c2ccccc2CO[C@H]1CN(C)C(=O)c1cc(Cl)cc(Cl)c1`, the cytotoxicity call is “active”. For `CCc1nc(C(N)=O)c(Nc2ccc(N3CCC(N4CCN(C)CC4)CC3)c(OC)c2)nc1NC1CCOCC1` the value was “inactive”. For `Cc1noc(C)c1S(=O)(=O)N(C)C[C@H]1Oc2c(NC(=O)NC3CCCCC3)cccc2C(=O)N([C@H](C)CO)C[C@@H]1C` the value was “inactive”; for `C[C@@H]1CN([C@@H](C)CO)C(=O)c2cc(NS(=O)(=O)c3ccccc3)ccc2O[C@@H]1CN(C)Cc1ccc(Cl)c(Cl)c1`, “active”; for `C[C@@H]1CN([C@@H](C)CO)C(=O)c2cc(NC(=O)NC3CCCCC3)ccc2O[C@@H](C)CCCCO[C@@H]1CN(C)Cc1ccccc1`, “inactive”. The entry for `C[C@H]1CN([C@@H](C)CO)C(=O)CCCn2cc(nn2)CO[C@@H]1CN(C)Cc1cccc2c1OCCCO2` is “inactive”.

As for `COc1ccc(C(=O)NCC(=O)O)cc1`, the cytotoxicity call is “inactive”. The entry for `COc1ccc(C#Cc2ccc3c(c2)[C@]2(C(=O)N3)[C@H](C(=O)O)[C@H]3C(=O)O[C@H](c4ccccc4)[C@H](c4ccccc4)N3[C@@H]2c2ccccc2OCCO)cc1` is “inactive”; for `C[C@@H]1CN([C@@H](C)CO)C(=O)c2cc(NC(=O)Nc3ccccc3)ccc2O[C@@H](C)CCCCO[C@@H]1CN(C)Cc1ccncc1` it is “inactive”. For `CC(C)C#Cc1cnc2c(c1)C(=O)N([C@@H](C)CO)C[C@H](C)[C@H](CN(C)C(=O)c1ccc3c(c1)OCO3)O2`, the cytotoxicity call was “inactive”. The entry for `COc1ccncc1-c1ccccc1CN(C(=O)c1ccc(-c2ccc(C#N)cc2)o1)c1ccc(N2CCNCC2)cc1` is “active”; for `CC(C)NC(=O)Nc1ccc2c(c1)C(=O)N([C@H](C)CO)C[C@@H](C)[C@@H](CN(C)Cc1ccc(Oc3ccccc3)cc1)O2` it is “inactive”.

For the molecule `C[C@H](CO)N1C[C@H](C)[C@H](CN(C)C(=O)NC2CCCCC2)Oc2ccc(NS(C)(=O)=O)cc2CC1=O`, the cytotoxicity call is “inactive”.

Consider `CC(C)NC(=O)N(C)C[C@H]1Oc2c(NC(=O)Nc3ccc4c(c3)OCO4)cccc2C(=O)N([C@H](C)CO)C[C@@H]1C`, for which the cytotoxicity call is “inactive”.

As for `CC(C)NC(=O)N(C)C[C@@H]1Oc2ccc(NS(=O)(=O)c3ccc(Cl)cc3)cc2CC(=O)N([C@H](C)CO)C[C@@H]1C`, the cytotoxicity call was “inactive”.
